Bioassay records: PubChem, National Center for Advancing Translational Sciences (NCATS)
Only some compounds are listed: those with a hit (about 6.1% of all), similar ones and a draw of the others.
ATXN2 expr inh – reduces ATXN2 reporter expression in HEK-293 cells | HEK-293 ATXN2-luciferase reporter, luminescence, 24 h | Potency, µM (series often up to 57 µM), hits mostly inhibitors | actives 0.72% (n = 360,000); note: nearly all actives have a fitted effect of over 55% in size
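qHTS (up to 57 uM final) was run with 24 h compound exposure of reporter cells at 37 °C. Each well was multiplexed: SteadyGlo luminescence measured ATXN2-luciferase expression after a fluorogenic Gly-Phe-AFC viability readout (25 uM final).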
RORg inh – ROR gamma (mouse) transcription inhibition; P51450; Drosophila S2 Gal4-RORgamma UAS-luciferase reporter, 20 h; Potency, µM (titrated, usually from 53.6 µM), most hits filed as inhibitors; actives 5.4% (n = 310,000); AID 2551; note: nearly all actives have a fitted effect of over 60% in size
Target sequence (P51450 whole entry, looked up, the tested form may be a part): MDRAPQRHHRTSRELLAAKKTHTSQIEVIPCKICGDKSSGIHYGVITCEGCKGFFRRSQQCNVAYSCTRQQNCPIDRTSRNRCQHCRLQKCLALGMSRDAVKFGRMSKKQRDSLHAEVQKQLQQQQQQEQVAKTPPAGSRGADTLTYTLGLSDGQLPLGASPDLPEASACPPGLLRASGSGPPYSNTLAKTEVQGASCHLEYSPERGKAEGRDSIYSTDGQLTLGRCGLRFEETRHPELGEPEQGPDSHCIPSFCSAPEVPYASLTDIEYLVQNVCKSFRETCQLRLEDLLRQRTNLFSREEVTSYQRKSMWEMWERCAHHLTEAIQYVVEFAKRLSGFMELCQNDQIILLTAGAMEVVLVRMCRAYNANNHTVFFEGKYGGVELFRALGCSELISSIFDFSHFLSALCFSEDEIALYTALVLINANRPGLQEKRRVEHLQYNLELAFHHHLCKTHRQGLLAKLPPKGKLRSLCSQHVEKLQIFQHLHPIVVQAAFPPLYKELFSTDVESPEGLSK
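Using a luciferase readout, inhibitors were identified by reduced reporter activity in Drosophila cells coexpressing a copper-inducible Gal4–ROR gamma fusion and UAS-driven Photinus luciferase, incubated 20 hr after 700 uM copper sulfate.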
HepG2 viability – HepG2 cytotoxicity, counter-screen for TGF-b inhibitors; HepG2 CAGA-GFP viability, ATP luminescence, 18 h; Potency, µM (series often up to 46.1 µM), usual class: cytotoxic; actives 0.76% (n = 410,000); AID 588856
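HepG2 CAGA-GFP cells (1000/well, DMEM with 1% FBS) received compound, then TGF-beta at 500 pg/mL final, and were incubated 18 hours at 37 degrees C. Viability was read by CellTiter-Glo luminescence. Media-only wells were set as complete cell-killing and DMSO as no toxicity.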
TGFb SMAD3 inh – blocks TGF-b signaling. HepG2 CAGA-GFP TGF-b/SMAD3 reporter, GFP fluorescence, 18 h; TGF-beta stimulated, 500 pg/mL final. Potency, µM (doses to about 46.1 µM), actives largely listed as inhibitors. actives 1.2% (n = 410,000). AID 588855; note: nearly all actives have a fitted effect of over 65% in size
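TGF-beta reporter screen: HEPG2 CAGA-GFP, 1% FBS, 500 pg/mL TGF-beta final, 18 h; per-cell GFP summed per well; curves fitted and categorized by class.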
Gal4-VP16 FLuc – counter-screen for ROR gamma inhibitors: Gal4-VP16 reporter. Drosophila S2 Gal4-VP16 UAS-luciferase, luminescence, 20 h. Potency, µM (highest dose often 53.6 µM), usual class: inhibitors. actives 3.5% (n = 310,000);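 note: Gal4-VP16 expression switched on by copper sulfate through the metallothionein promoter; nearly all actives have a fitted effect of over 50% in size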
S2 tox – cell viability loss in ATXN counter-screen. S2 cells (HEK-293 line with an ATXN2-luciferase reporter) viability, CellTiter-Fluor protease fluorescence, 24 h. actives 0.49% (n = 400,000). AID 651635. Potency, µM (highest dose often 56.7 µM), hits mostly cytotoxic; note: nearly all actives have a fitted effect of over 40% in size
Hits are given with their value; 0 = inactive; ? = inconclusive; - = not tested or not shown; ! = not confirmed by another sample. Calls come from the whole dose curve; as a rule, active = well fitted curve in the direction sought with a large enough effect; inconclusive = small, poorly fitted or top-dose-only effect, or another doubt; inactive = no such curve, though single readings can be large; an effect the other way counts as inactive or inconclusive.

SMILES	ATXN2 expr inh	RORg inh	HepG2 viability	TGFb SMAD3 inh	Gal4-VP16 FLuc	S2 tox
O=C1NC(=O)C(=Cc2ccc(-c3ccc(Cl)cc3)o2)C(=O)N1	?	?	0	?	?	28µM
C=C(C)[C@H]1CC[C@]2(C(=O)O)CC[C@]3(C)[C@@H](CC[C@H]4[C@@]5(C)CC[C@@H](O)C(C)(C)[C@@H]5CC[C@@]43C)[C@H]12	-	0	-	-	0	0
O=C(O)c1cc(Oc2ccc(C(F)(F)F)cc2Cl)ccc1[N+](=O)[O-]	0	0	0	0	0	0
O=Nc1ccc(Nc2ccccc2)cc1	-	0	-	-	?	-
CC1=CC2OC3CC4OC(=O)C=CC=CC(=O)OCCC(C)C(O)C(=O)OCC2(CC1)C4(C)C31CO1 (centres undefined)	?	-	-	0	-	0.084µM
O=Cc1ccc2c(c1)OCO2	-	0	-	-	0	-
C[C@H]1CCC/C=C/C2C[C@H](O)CC2[C@H](O)/C=C/C(=O)O1 (some centres undefined)	?	0	0	0.1µM	0	?
COc1cc2c(cc1O)C(CCc1ccc(Cl)cc1)N(C)CC2 (centres undefined)	-	0	-	-	0	-
COc1ccc(C=O)cc1OC	-	0	-	-	0	-
C=C1C(=O)OC2CC(C)C3C=CC(=O)C3(C)C(O)C12 (centres undefined)	?	-	0	3.2µM	-	?
Cc1cccc(OP(=O)(Nc2ccc(F)cc2)Oc2cccc(C)c2)c1	0	0	0	?	0	0
Clc1ccc(C(c2ccc(Cl)cc2)n2cc[n+](CC(OCc3ccc(Cl)cc3Cl)c3ccc(Cl)cc3Cl)c2)cc1 (centres undefined)	28µM!	?	13µM	18µM	11µM	18µM
OC1(c2ccc(Cl)cc2)CCN(Cc2c[nH]c3ccccc23)CC1	?	0	0	?	0	0
ClCCN(CCCl)c1ccc(C=Nc2ccc(/C=C/c3ccncc3)cc2)cc1	-	-	0	0	-	-
O=C(Cc1c(O)c2ccccc2oc1=O)c1ccc(F)cc1	0	-	0	0	-	?
CN1CC=C(/C=C/c2ccc(-c3ccccc3)cc2)CC1	-	?	11µM	?	?	?
Cc1ccc(-c2cn3c(=S)[nH]nc3s2)cc1	0	2.8µM	0	0	?	0
S=c1[nH]nc(-c2ccccc2)n1C1C=CCCC1 (centres undefined)	0	0	0	0	2.8µM	0
COc1ccc(CNC(=O)C(CC(C)C)NS(=O)(=O)c2ccc3c(c2)oc(=O)n3C)cc1 (centres undefined)	0	-	0	?	-	0
OCCBr	-	0	-	-	0	-
O=c1[nH]c(=O)n(-c2ccc(Cl)cc2)c(O)c1C=Nc1ccc(S(=O)(=O)Nc2nccs2)cc1	0	0	0	0	0	?
CSCCC(c1nnnn1-c1c(C)cccc1C)N1CCC2(CC1)C(=O)NCN2c1ccccc1 (centres undefined)	?	-	0	11µM	-	?
CCOc1cc(CNCCc2c[nH]c3ccccc23)cc(Cl)c1OC	?	?	0	16µM	?	?
COc1ccc(Cc2nccc3cc(OC)c(OC)cc23)cc1OC	?	?	0	0	28µM!	0
CCN(CC)c1ccc(C=C2C(=O)NC(=S)NC2=O)cc1	-	0	16µM	18µM	0	?
Cc1oc2ccc(O)c(CN3CCCCCC3)c2c1C(=O)Nc1cccc(Cl)c1C	-	-	0	?	-	-
CC1OC(=O)C(C(C)C)NC(=O)C(C(C)C)OC(=O)C(C(C)C)NC(=O)C(C)OC(=O)C(C(C)C)NC(=O)C(C(C)C)OC(=O)C(C(C)C)NC(=O)C(C)OC(=O)C(C(C)C)NC(=O)C(C(C)C)OC(=O)C(C(C)C)NC1=O (centres undefined)	-	0.25µM	-	-	0.56µM	-
CC1Oc2cc3c(-c4c(O)cc(O)c5c(O)c6c(cc45)OC(C)C(C)C6=O)c(O)cc(O)c3c(O)c2C(=O)C1C (centres undefined)	11µM	4µM	11µM	14µM	?	?
C(CCOCC1CO1)COCC1CO1 (centres undefined)	-	0	-	-	0	-
CN1C(=O)c2ccccc2Sc2ccc(NC(=O)c3ccc(C(F)(F)F)cc3)cc21	?	-	0	0	-	?
